Screens as filed in PubChem BioAssay.
ASM inhibitor – inhibitors of human secretory acid sphingomyelinase; P17405; placental ASM, HMU-PC fluorogenic substrate, 60 min; AID 504937; 0.006% of 340,000 active; Potency, µM (series often up to 57.5 µM), for the others: top-dose activity change, negative = inhibition, actives largely listed as inhibitors; also: potency is read from the fitted curve at half-maximal effect
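Steps: dispense placental human ASM, pin compound, wait 10 min at room temperature, add HMU-PC0 substrate at 9 uM final, incubate 60 min at 37 °C, add stop solution raising pH to 10, read fluorescence.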
hERG WT inh – inhibitors of human wildtype KCNH2 potassium channel | Q12809 | 0.37% of 340,000 active | AID 720551 | activity change, % at 1.84 µM | U2OS, BacMam KCNH2, thallium flux FluxOr; active compounds read low;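 active = maximum activity change below -70%; inconclusive = maximum activity change between -70% and -50%; inactive = maximum activity change above -50%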; also: % is scaled to controls: 0 for no effect and ±100 for the full control effect
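U2OS cells transduced with wild-type KCNH2 virus are loaded with FluxOr dye for 45 min, and thallium flux is measured in kinetic reads before and after stimulation buffer. Rate constants are normalized to DMSO controls.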
IDH1 R132H inh – blocks human mutant IDH1 R132H enzyme; O75874; IDH1-R132H enzyme, NADPH consumption, diaphorase/resazurin fluorescence; Potency, µM (top dose mostly 76.6 µM), inactives show top-dose activity change, negative = inhibition, actives largely listed as inhibitors; 0.093% of 390,000 active; AID 602179; also: potency is read from the fitted curve at half-maximal effect; % is scaled to controls: 0 for no effect and ±100 for the full control effect; nearly all actives have a fitted effect of over 65% in size
Target sequence (O75874 whole entry R132H, stated change not applied): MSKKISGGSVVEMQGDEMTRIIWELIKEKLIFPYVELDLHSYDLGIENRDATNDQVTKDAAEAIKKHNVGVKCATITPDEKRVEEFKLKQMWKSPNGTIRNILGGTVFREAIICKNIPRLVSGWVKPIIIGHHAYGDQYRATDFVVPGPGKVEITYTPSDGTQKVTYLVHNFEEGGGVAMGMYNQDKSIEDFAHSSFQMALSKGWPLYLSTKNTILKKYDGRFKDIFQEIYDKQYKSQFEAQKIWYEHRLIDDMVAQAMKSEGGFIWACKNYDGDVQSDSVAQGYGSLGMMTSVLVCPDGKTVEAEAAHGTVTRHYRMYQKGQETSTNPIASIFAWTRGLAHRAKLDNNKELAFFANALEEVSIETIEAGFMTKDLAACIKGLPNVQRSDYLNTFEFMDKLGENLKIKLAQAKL
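IDH1-R132H (0.5 ug/mL) preincubated 30 min with compound, then NADPH (0.016 mM) and alpha-KG (2 mM) added; 80 min at RT, pH 7.5. Remaining NADPH coupled via diaphorase/resazurin to fluorescence (540/590 nm); concentration-response curves normalized to no-enzyme control.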
Apoferritin bind – binds horse apoferritin like a general anesthetic. apoferritin/1-aminoanthracene competitive binding, fluorescence. Potency, µM (titrated, usually from 77.5 µM), for the others: at the top dose activity change, negative = displacement, most hits filed as inhibitors. 0.074% of 350,000 active. AID 485281; also: potency is read from the fitted curve at half-maximal effect; % is scaled to controls: 0 for no effect and ±100 for the full control effect; nearly all actives have a fitted effect of over 20% in size
Target sequence (P02791 2-175 limits assumed): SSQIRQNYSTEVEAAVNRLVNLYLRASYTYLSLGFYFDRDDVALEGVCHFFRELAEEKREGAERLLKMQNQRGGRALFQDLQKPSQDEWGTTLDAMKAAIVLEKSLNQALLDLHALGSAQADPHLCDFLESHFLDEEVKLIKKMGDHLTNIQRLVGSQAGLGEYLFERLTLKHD
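Horse-spleen apoferritin (10 uM) in 50% saturated 1-aminoanthracene in PBS was incubated 10 min at room temperature with compound. Fluorescence (ex 380, em 535 nm) was normalized to free and bound 1-AMA, with concentration-response fitted by a four-parameter Hill equation.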
KCNH2 3.1 inh – KCNH2 3.1 (human) potassium channel inhibition | activity change, % (tested at about 1.8 µM) | U2OS KCNH2 3.1, thallium flux FluxOr; active compounds read low | 0.95% of 340,000 active | AID 720553;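 active = maximum activity change below -70%; inconclusive = maximum activity change from -70% to -50%; inactive = maximum activity change above -50%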;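 also: thallium influx rate constant from kinetic fluorescence after stimulation buffer; % is scaled to controls: 0 for no effect and ±100 for the full control effect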
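Normalized rate constant (relative to positive and negative DMSO controls) derived from a 2 min kinetic fluorescence read after stimulation; U2OS cells expressing the 3.1 isoform via virus at 1.77 x 10^8 /mL.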
An asterisk follows results filed as active; [ ] = another dose, or the depositor's remark. Most compounds without a hit are left out; they make up all but 1.2% or so of the library. Unless noted, calls follow the shape of the dose curve; as a rule, active = well fitted inhibition curve with a large enough effect; inconclusive = small, poorly fitted or top-dose-only effect; inactive = no such curve, though single readings can be large or run the other way.

How did CCn1c(SCC(=O)Nc2ccccc2F)nnc1-c1ccoc1C do in these assays?
ASM inhibitor: 2%; hERG WT inh: 0; IDH1 R132H inh: 5%; Apoferritin bind: -8%; KCNH2 3.1 inh: -118*

Results for Cc1ccc(CN2CCC(c3nc4ccc(Cl)cc4[nH]3)CC2)cc1 ?
ASM inhibitor: -1%; hERG WT inh: -132*; IDH1 R132H inh: 6%; Apoferritin bind: inconclusive; KCNH2 3.1 inh: -93*

Results for O=C(NC(=S)N1CCN(c2ccc([N+](=O)[O-])cc2Cl)CC1)c1ccco1 ?
ASM inhibitor: -1%; hERG WT inh: -29; IDH1 R132H inh: 3%; Apoferritin bind: 1%; KCNH2 3.1 inh: -73*

Results for CC(C)Oc1ccc(C(=O)Nc2cccc(S(=O)(=O)N3CCCC3)c2)cc1 ?
ASM inhibitor: -9%; hERG WT inh: 15; IDH1 R132H inh: -1%; KCNH2 3.1 inh: -125*

What do the screens show for `CCOC(=O)c1c(NC(C)=O)c2c3c(sc2n1Cc1nc(-c2ccc(Cl)cc2)oc1C)CCCC3`?
Apoferritin bind: 6%

How did Cn1c(=S)c2[nH]c(SCCC(C)(C)C)nc2n(C)c1=O do in these assays?
ASM inhibitor: -1%; hERG WT inh: -115*; IDH1 R132H inh: 3%; KCNH2 3.1 inh: -49

What do the screens show for `CC(=O)N(CCC(Cc1ccccc1)c1ccc2c(c1)OCO2)Cc1ccc(Cl)cc1` (centres undefined)?
ASM inhibitor: inconclusive; hERG WT inh: 0; IDH1 R132H inh: 7.4µM*; Apoferritin bind: 72%; KCNH2 3.1 inh: -18

What do the screens show for `O=C1CCCc2cc(S(=O)(=O)N3CCCC(C(=O)Nc4ccc(F)c(Cl)c4)C3)ccc2N1` (centres undefined)?
IDH1 R132H inh: inconclusive; Apoferritin bind: -9%

Results for CN(C)CCCNC(=O)/C=C/c1ccc2c(c1)OCO2 ?
ASM inhibitor: -1%; hERG WT inh: -74*; IDH1 R132H inh: 2%; Apoferritin bind: -4%; KCNH2 3.1 inh: 14

How did CCOc1ccc(/C=C2/SC(=O)NC2=S)cc1 do in these assays?
ASM inhibitor: 0%; hERG WT inh: -16; IDH1 R132H inh: 0%; Apoferritin bind: -11%; KCNH2 3.1 inh: -94*

Results for Cc1cccc(N2CCn3c2nc2c3c(=O)n(C/C=C/c3ccccc3)c(=O)n2C)c1 ?
IDH1 R132H inh: -14%; Apoferritin bind: inconclusive

How did Cc1nc(SCC(=O)OCc2ccccc2)c(C#N)c(-c2ccccc2)c1C(=O)Nc1ccccc1 do in these assays?
ASM inhibitor: 0%; hERG WT inh: -2; IDH1 R132H inh: 3%; Apoferritin bind: -10%; KCNH2 3.1 inh: -2

What do the screens show for `CCOc1ccc(NC(=O)c2c(NCc3sccc3C)sc3c2CCCCC3)cc1`?
IDH1 R132H inh: -3%; Apoferritin bind: inconclusive

What do the screens show for `COc1ccc(CNC(=O)C2(CC3CC(c4ccccc4)=NO3)CCN(C(=O)CCCCCBr)CC2)cc1` (centres undefined)?
ASM inhibitor: 0%; hERG WT inh: -112*; IDH1 R132H inh: 7%; KCNH2 3.1 inh: -133*

How did Cc1ccc2oc(C(=O)Nc3c(C(=O)Nc4ccccc4)oc4ccccc34)cc(=O)c2c1 do in these assays?
IDH1 R132H inh: -12%; Apoferritin bind: 6%

What do the screens show for `CCNCCNC(=O)c1c(O)c2cccc3c2n(c1=O)CCC3`?
ASM inhibitor: -1%; hERG WT inh: -179*; IDH1 R132H inh: 13%; Apoferritin bind: -13%; KCNH2 3.1 inh: 8

Results for CN(C)CCCNC(=O)C[C@H]1C[C@H](C(=O)N2CCCCC2)[C@@]2(CCc3ccccc3)c3[nH]c4ccc(Cl)cc4c3CCN2C1=O ?
ASM inhibitor: -7%; hERG WT inh: -120*; IDH1 R132H inh: 4%; KCNH2 3.1 inh: -47

What do the screens show for `O=C(CCCn1c(=O)c2ccccc2n(Cc2cccc(Cl)c2)c1=O)NCCc1ccc(Cl)cc1`?
IDH1 R132H inh: 0%; Apoferritin bind: 64%

What do the screens show for `Cc1cc(C)cc(N2CC(c3nnc(NC(=O)c4ccco4)s3)CC2=O)c1` (centres undefined)?
IDH1 R132H inh: -12%; Apoferritin bind: -13%

Results for CCC[N+](CC#Cc1ccccc1)(CCC)CC(=O)OCC ?
ASM inhibitor: 1%; hERG WT inh: 23; IDH1 R132H inh: 7%; Apoferritin bind: -6%; KCNH2 3.1 inh: -71*

What do the screens show for `O=C(Nc1cccc(S(=O)(=O)N2CCCCC2)c1)C1CCC1`?
ASM inhibitor: 0%; hERG WT inh: 88; IDH1 R132H inh: 7%; KCNH2 3.1 inh: -92*

How did CC(=O)/C(=N/Nc1ccccc1)Sc1nnc(CCc2ccccc2)n1-c1ccccc1 do in these assays?
ASM inhibitor: -9%; hERG WT inh: -6; IDH1 R132H inh: -3%; Apoferritin bind: -7%; KCNH2 3.1 inh: -90*

What do the screens show for `CCOc1ccc(N(Cc2cc3cc(C)ccc3[nH]c2=O)C(=O)c2cccc(Cl)c2)cc1`?
IDH1 R132H inh: -16%; Apoferritin bind: -5%

Results for C=CC[n+]1c(C)csc1Nc1ccc(C(=O)O)cc1 ?
ASM inhibitor: 4%; IDH1 R132H inh: 10%; Apoferritin bind: -8%; KCNH2 3.1 inh: -79*

Results for Cc1c(CCC(=O)O)c(=O)oc2c(C)c3occ(-c4ccc(Cl)cc4)c3cc12 ?
ASM inhibitor: 64%; hERG WT inh: -12; IDH1 R132H inh: -19%; Apoferritin bind: -12%; KCNH2 3.1 inh: 2

Results for COc1ccccc1NC(=O)CN1CCN(Cc2ccccc2)CC1 ?
ASM inhibitor: 1%; hERG WT inh: 28; IDH1 R132H inh: 5%; Apoferritin bind: 1%; KCNH2 3.1 inh: 2

What do the screens show for `C(=C\c1ccccn1)/c1ccncc1`?
ASM inhibitor: 1%; hERG WT inh: -14; IDH1 R132H inh: -2%; Apoferritin bind: 1%; KCNH2 3.1 inh: -1

Results for COc1cc(C2NC(=O)NC(O)(C(F)(F)F)C2C(C)=O)cc(OC)c1OC (centres undefined) ?
ASM inhibitor: 1%; hERG WT inh: -186*; IDH1 R132H inh: 5%; Apoferritin bind: -7%; KCNH2 3.1 inh: -3

What do the screens show for `CN(C)C(=O)c1ccc(NC(=O)CC2SC(N3CCCC3)=NC2=O)cc1` (centres undefined)?
ASM inhibitor: 0%; hERG WT inh: 0; IDH1 R132H inh: 4%; KCNH2 3.1 inh: -4
